± gives the standard deviation of the averaged measurements.
test system: Drosophila virilis antennal basiconic sensillum AB9; test: odor-evoked OSN spike response (post minus pre-stimulus); higher = stronger neuronal excitation; conditions: odor dilution: 10^-4
Procedure: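 Single sensillum recordings from antennal basiconic sensilla of D. virilis. A 500 ms pulse of odorant (10^-4 in mineral oil or DMSO) was delivered; the response is the change in spike frequency between the 1 s pre- and post-stimulus windows (spikes/s).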

SMILES | odor-evoked OSN spike response [spikes/s]
CC(C)=O [acetone] | 93.7 ± 30

Source: the supplement of paper PMC10477191
